According to PubChem BioAssay:
Where “and” joins values, the source holds several entries; their conditions need not be identical. Equal entries are not always repeated. Calls of active or inactive are those of the source. No rule for the calls is given here.

How the values were obtained:
[1] = test system: Botulinum neurotoxin type F light chain protease (Clostridium botulinum); test: Clostridium botulinum type F light chain protease inhibitors, microsphere substrate cleavage, validation (AID 588459); details: multiplex microsphere protease substrate cleavage assay, flow cytometry; at 10 µM; stronger effect = higher value
[2] = target: Botulinum neurotoxin type A (Clostridium botulinum) (UniProt P0DPI0); test: BoNT/A light chain protease inhibitors, biochemical, multiplex microsphere flow cytometry, validation set (AID 588460); details: at 10 µM, stronger effect = higher value
[3] = target: Lethal factor (Bacillus anthracis) (UniProt P15917); test: Bacillus anthracis lethal factor inhibition, microsphere flow cytometry protease assay, validation at 10 µM (AID 588461); details: multiplex microsphere protease cleavage assay, stronger effect = higher value

Measured: inhibition

Cn1c(=O)[nH]c(=O)c2c1ncn2CCN1CCOCC1
inactive: [1] 3.5% | [2] -1.5% | [3] -2.5%

CC1(C)CC(=O)c2c(nc3ccccc3c2N)C1
inactive: [1] 1% | [2] -0.5% | [3] 7.9%

CCOc1ccc(N2C(=O)CC(NCCNc3ccc([N+](=O)[O-])cn3)C2=O)cc1 (centres undefined)
inactive: [1] 0.9% | [2] 1.6% | [3] -3.4%

Oc1ccc(/C=C/c2cc(O)cc(O)c2)cc1
inactive: [1] -6.7% | [2] -2.2% | [3] 3.7%

Cc1ccc(N(CC2=NCCN2)c2cccc(O)c2)cc1
inactive: [1] -1.3% and 3.1% and -7.5% | [2] -1.3% and -1.2% and -1.7% | [3] -2.4% and -9.5% and -5.2%

Cn1c(SCC(=O)c2ccccc2)nnc1-c1ccncc1
inactive: [1] 1.7% | [2] 0.4% | [3] 3.4%

Cn1cc(CN2CCCC(CO)(Cc3cccc(Cl)c3)C2)cn1 (centres undefined)
inactive: [1] 4.8% | [2] 1.3% | [3] -5.4%

CCOC(=O)C1=C(C)N[C@@]2(O)c3ccccc3C(=O)[C@@]12O
inactive: [1] 2.4% | [2] 0.5% | [3] -1.2%

O=C(/C=C/c1ccc2c(c1)OCCCO2)c1ccc2ccccc2c1O
inactive: [1] 1.8% | [2] 1.1% | [3] -5.5%

CCCC(=O)Nc1ccccc1NC(C)=O
inactive: [1] 1.4% | [2] 0.3% | [3] -2.9%

O=C(CCc1ccccc1)Nc1ccccc1C(F)(F)F
inactive: [1] 0.7% | [2] -0.1% | [3] 0.5%

COc1cc2ccc(=O)oc2c(O)c1OCC=C(C)C
inactive: [1] -4.9% | [2] 1.4% | [3] 1.2%

Cc1ccc(C(=O)Nc2ccccc2C(=O)NC(C(=O)O)C(C)C)cc1 (centres undefined)
inactive: [1] 4.4% | [2] 0.5% | [3] -2%

C[C@H](CCC(=O)O)[C@H]1CC[C@H]2[C@@H]3C(=O)C[C@@H]4CC(=O)CC[C@]4(C)[C@H]3CC(=O)[C@]12C
inactive: [1] -1.4% | [2] -0.5% | [3] -0.9%

NC(=O)OCC(COC(N)=O)c1ccccc1
inactive: [1] -1% | [2] -1.7% | [3] -2.1%

CCCC1O[C@@H]2C[C@H]3[C@@H]4CCC5=CC(=O)C=C[C@]5(C)[C@H]4[C@@H](O)C[C@]3(C)[C@]2(C(=O)CO)O1 (some centres undefined)
inactive: [1] 6.3% | [2] 3.4% | [3] 3.4%

CCOc1ccc(OCCSc2nc3ccccc3[nH]2)cc1
inactive: [1] -6.7% | [2] -1.3% | [3] -1.8%

CCn1c2ccccc2c2cc(CC(N)=O)ccc21
inactive: [1] -5.5% | [2] -0.6% | [3] -0.1%

CCc1cc2c(=O)c(-c3nc(C)cs3)coc2cc1OC(C)C(=O)NCCO (centres undefined)
inactive: [1] -3.3% | [2] -0.8% | [3] -2.1%

COc1ccc(NC2=C(Cl)C(=O)N(c3ccccc3)C2=O)c(OC)c1
inactive: [1] 3.7% | [2] 1% | [3] -0.3%

Cc1cccc(C(=O)c2cccc(C)c2)c1
inactive: [1] -4.8% | [2] -0.8% | [3] -11.4%

COc1ccc(-c2coc3c(CN4CCOCC4)c(O)ccc3c2=O)cc1
inactive: [1] 2.6% | [2] 0.6% | [3] 4.1%

COc1ccc(CN(CCC(c2ccccc2)c2ccc(OC(C)C)cc2)C(=O)CCl)cc1OC (centres undefined)
inactive: [1] -3.8% | [2] 0.3% | [3] -6.4%

Cc1ncc([N+](=O)[O-])n1CCO
inactive: [1] 3% | [2] -0.4% | [3] -4.2%

COc1cc(NC(=O)N[C@@H](Cc2ccccc2)C(=O)O)cc(OC)c1
inactive: [1] 1.2% | [2] 0.4% | [3] -2.8%

CC1(C)CC(CC(=O)Nc2nccs2)(c2ccccc2)CCO1 (centres undefined)
inactive: [1] 3.8% | [2] 0.5% | [3] -1.9%

O=C(N/N=C/c1ccc([N+](=O)[O-])o1)c1ccc(O)cc1
inactive: [1] 0.2% | [2] -3.9% | [3] -11.9%

O=c1nc2n(c3c1oc1ccccc13)Cc1ccccc1-2
inactive: [1] 2.1% | [2] 0% | [3] -4.3%
